In PubChem BioAssay (Tox21):
Records with an inconclusive call do not appear. Values without a mark were called inactive. The source made the active and inactive calls. Calls come from the whole dose curve; as a rule, active = well fitted inhibition curve with a large enough effect in the repeat runs; inconclusive = weak or mixed curves; inactive = flat fitted curve, though single readings scatter.

Each molecule was assayed against Voltage-gated inwardly rectifying potassium channel KCNH2 (Homo sapiens) (UniProt Q12809) (assay: Human Ether-a-go-go-Related Gene (hERG) channel small molecule antagonists: fluorescence cell-based qHTS assay (AID 1671200; note: nearly all actives have a fitted effect of over 50% in size;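 for activity change, negative = inhibition: hERG-expressing U2OS cells given a thallium stimulus after FluxOR II dye loading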)). Conditions: hERG-U2OS cells, FluxOR thallium flux fluorescence; series mostly up to 76.8 µM; activity change, negative = inhibition: at the top concentration.
How it was run: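 hERG-U2OS cells plated overnight at 37 C, loaded with FluxOR II dye 1 h at RT in dark; after 10 min, thallium stimulus added. Fluorescence (480/540 nm) read kinetically for 2 min at 1 s intervals.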
% is set by controls: 0 for no effect and ±100 for the full control effect; potency is the fitted concentration of half-maximal effect.

Voltage-gated inwardly rectifying potassium channel KCNH2 (Homo sapiens), sequence (Q12809 whole entry, looked up): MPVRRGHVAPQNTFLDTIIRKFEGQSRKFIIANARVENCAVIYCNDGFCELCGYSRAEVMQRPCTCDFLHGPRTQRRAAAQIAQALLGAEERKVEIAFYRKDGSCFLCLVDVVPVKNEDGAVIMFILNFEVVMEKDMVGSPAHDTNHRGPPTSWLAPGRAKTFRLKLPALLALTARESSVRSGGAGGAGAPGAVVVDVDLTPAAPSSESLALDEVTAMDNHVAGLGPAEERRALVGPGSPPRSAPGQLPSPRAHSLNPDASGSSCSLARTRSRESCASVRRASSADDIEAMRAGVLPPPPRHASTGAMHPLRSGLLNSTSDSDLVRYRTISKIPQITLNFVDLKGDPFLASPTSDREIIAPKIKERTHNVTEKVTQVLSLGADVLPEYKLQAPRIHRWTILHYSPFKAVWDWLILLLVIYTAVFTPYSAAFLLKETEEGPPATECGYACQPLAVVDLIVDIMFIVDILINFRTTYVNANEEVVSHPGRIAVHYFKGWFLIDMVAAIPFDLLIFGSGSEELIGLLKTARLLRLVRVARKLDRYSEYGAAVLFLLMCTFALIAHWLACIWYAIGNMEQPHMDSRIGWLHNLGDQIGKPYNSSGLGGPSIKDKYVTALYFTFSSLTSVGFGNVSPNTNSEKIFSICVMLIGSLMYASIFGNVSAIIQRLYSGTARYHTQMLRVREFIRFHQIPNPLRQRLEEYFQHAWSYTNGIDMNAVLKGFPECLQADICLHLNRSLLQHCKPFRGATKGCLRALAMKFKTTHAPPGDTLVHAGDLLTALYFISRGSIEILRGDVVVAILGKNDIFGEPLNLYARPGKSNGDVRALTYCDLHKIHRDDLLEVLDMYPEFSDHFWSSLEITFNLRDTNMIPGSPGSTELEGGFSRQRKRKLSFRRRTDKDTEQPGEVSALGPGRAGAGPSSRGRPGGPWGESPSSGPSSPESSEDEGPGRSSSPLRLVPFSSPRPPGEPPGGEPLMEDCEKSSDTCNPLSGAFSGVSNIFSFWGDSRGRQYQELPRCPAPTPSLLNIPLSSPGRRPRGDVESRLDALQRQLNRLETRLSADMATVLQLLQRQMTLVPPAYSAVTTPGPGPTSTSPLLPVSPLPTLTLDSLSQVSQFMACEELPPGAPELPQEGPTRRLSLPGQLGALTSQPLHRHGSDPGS

Row | Structure (SMILES) | activity change, negative = inhibition | Potency
1 | CC(C)[N+](=O)[O-] | 0.954% | 
2 | CC(CC(C#N)(c1ccccc1)c1ccccc1)N(C)C (stereo not drawn) |  | 27.4 µM (active)
3 | O=[N+]([O-])c1cccc2cccnc12 | -0.29% | 
4 | C[C@]1(O)CC[C@H]2[C@@H]3CCC4=CC(=O)CC[C@]4(C)[C@@]3(F)[C@@H](O)C[C@@]21C | 3.42% | 
5 | COC(=O)C(C)Oc1ccc(Oc2ccc(Cl)cc2Cl)cc1 (stereo not drawn) |  | 38.9 µM (active)
6 | O=C1OC(=O)C2C1C1(Cl)C(Cl)=C(Cl)C2(Cl)C1(Cl)Cl (stereo not drawn) | -0.949% | 
7 | CCSC(=O)N(CC)C1CCCCC1 | -6.06% | 
8 | CC1=C(C(=O)Nc2ccccc2)S(=O)(=O)CCO1 | 1.81% | 
9 | Nc1cc2c3c(c1)C(c1ccccc1)=N[C@@H](NC(=O)c1cccnc1)C(=O)N3CC2 | -7.42% | 
10 | COC(=O)c1ccccc1S(=O)(=O)NC(=O)Nc1nc(C)cc(C)n1 | -0.614% | 
11 | N#Cc1c(Cl)cccc1Cl | 3.67% | 
12 | CC1=NNC(=O)N(/N=C/c2cccnc2)C1 | 1.7% | 
13 | CCCSC(=O)Cl | 2% | 
14 | OCCSCSCCO | 3.69% | 
15 | CCOC(=O)C1(c2ccccc2)CCN(CCc2ccc(N)cc2)CC1 |  | 19 µM (active)
16 | N#CC(Cl)(Cl)Cl | 0.975% | 
17 | CCOP(=S)(OCC)SCSP(=S)(OCC)OCC | -11.6% | 
18 | O=[N+]([O-])c1ccc2c3c(cccc13)CC2 | -1.72% | 
19 | C(CCOCC1CO1)COCC1CO1 (stereo not drawn) | -2.39% | 
20 | CC(N)=S | 11.8% | 
21 | COC(=O)C(c1ccccc1)C1CCCCN1 (stereo not drawn) | -4.49% | 
22 | O=CNC(N1CCN(C(NC=O)C(Cl)(Cl)Cl)CC1)C(Cl)(Cl)Cl (stereo not drawn) | -2.86% | 
23 | O=[N+]([O-])c1ccc(CBr)cc1 | 24.8% | 
